# Assay results published in PubChem BioAssay (NCI).
# Values joined by “and” are separate entries in the source; they are usually repeats but may differ in a detail not shown here. Identical values can stand only once. The panel holds about 83,000 compounds, 20% with a hit somewhere; the sample as a whole holds those more often.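 Cell lines were cultured in 96-well plates, exposed to a single compound concentration, and assessed for percent growth 48 hours later.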 A number with no mark means an inactive call. Active and inactive are the calls of the source. How the source made its calls: active means growth percent below 10; inactive means the rest.
# System: U251 CNS
# Assay: NCI-60 one-dose screen, 48 h (100 = growth as untreated, 0 = no growth, -100 = all killed)
# Details: 10 µM unless noted
row,SMILES,growth
1,Oc1ccccc1C=Nc1ccc(N2CCN(c3ccccc3)CC2)cc1,99.9%
2,Fc1ccc(NC(c2ccc(F)cc2)C2CCN(CCCCc3ccccc3)CC2)cc1 (configuration not stated),16.6%
3,NCCOCCOc1ccccc1,96.1%
4,COc1ccc(/C=C/C(=O)c2cc3c(N)c(C(=O)Nc4ccccc4)sc3nc2C)cc1,1.52% (active)
5,COc1ccc(/C(C)=C(\c2ccc(OCCN3CCCCCC3)cc2)c2ccc(OC(=O)C3CCCCC3)cc2)cc1,-84.9% (active)
6,N=c1c2c(-c3ccccc3)c(-c3ccccc3)oc2ncn1NC(=O)c1cccnc1,102%
7,O=C(Nc1cc(C(F)(F)F)cc(C(F)(F)F)c1)c1cc(Cl)ccc1O,-5.01% (active) and -11.5% (active)
